The whole screen tested about 2,300 compounds, of which about 330 (14%) showed activity. Only a sample is shown. Values without a mark were called inactive.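 Rule for the calls: active = median modified Z-score above 1.96; inactive = 1.96 or below.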
Test system: HepG2 Srxn1-GFP reporter cells (+30 nM CDDO-Me)
Assay: Srxn1-GFP intensity median modified Z-score relative to plate median; higher = stronger NRF2 / oxidative stress reporter activation, active = hit call of the paper
Conditions: 10 µM; exposure time: 24h
In short: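 Compound at 10 μM was applied with an NRF2 activator at 30 nM to HepG2 Srxn1-GFP BAC reporter cells for 24 h, in DMSO at no more than 0.1%, using three replicate 96-well plates seeded at 20,000 cells per well. Fixed, Hoechst-stained cells were imaged confocally and cytoplasmic GFP was scored for each cell, with images under 100 cells left out. The figure reported is the replicate median of the per-plate modified Z-score of GFP intensity. Scaling relied on 1.4826 × median absolute deviation.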

| Structure (SMILES) | Srxn1-GFP intensity median modified Z-score |
| --- | --- |
| C=CC(C)(O)CCC=C(C)CCC=C(C)C (stereo unspecified) [euspeclibcmpd2017] | -0.108 |
| O=C(O)C1=C(CCO)O[C@@H]2CC(=O)N12 [euspeclibcmpd2294] | 0.746 |
| C[C@]12CC[C@@H](O)C[C@H]1CCc1ccccc12 [euspeclibcmpd1508] | -0.327 |
| CC(=O)N=c1[nH]nc(S(N)(=O)=O)s1 [euspeclibcmpd48] | 0.382 |
| C1N2CN3CN1CN(C2)C3 [euspeclibcmpd187] | 9.99 (active) |
| Cc1c(C(=O)O)sc(S(=O)(=O)N2CCN(C(=O)CC3CCCC3)CC2)c1C(=O)O | 0.344 |
| NC(COP(=O)(O)O)C(=O)O (stereo unspecified) [euspeclibcmpd1153] | -0.195 |
| N=c1[nH]ccs1 [euspeclibcmpd1106] | 0.0281 |
| C=C[C@H]1C[N@]2CC[C@H]1C[C@@H]2[C@@H](O)c1ccnc2ccc(OC)cc12 [euspeclibcmpd2428] | 1.98 (active) |
| O=C1CC(c2ccccc2)Oc2ccccc21 (stereo not drawn) [euspeclibcmpd1376] | 3.07 (active) |
| Cc1c[nH]c2ccccc12 [euspeclibcmpd1495] | 0.0463 |
| O=C(O)CN1C(=O)c2cccc3cccc(c23)C1=O [euspeclibcmpd433] | 2.2 (active) |
| COC(=O)C[C@H]1C2(C)CC34OC5(C)O[C@@]6([C@H](OC(C)=O)C(OC(C)=O)[C@]7(C)C(C(C(=O)C(C)C)C(=O)O[C@H]7c7ccoc7)[C@@]6(O5)[C@H](OC(C)=O)[C@@]3(O)C2OC(=O)C(C)C)[C@]14C (stereo partly specified) [euspeclibcmpd1593] | 0.648 |
| Cn1cnc([N+](=O)[O-])c1Sc1ncnc2[nH]cnc12 [euspeclibcmpd29] | 2.86 (active) |
| COc1cc(OC)c2c(=O)c(O)c(-c3ccc(OC)c(OC)c3)oc2c1 [euspeclibcmpd2117] | -0.572 |
| Cc1ccc2c(c1)CC[C@H]1CC(=O)CC[C@]21C [euspeclibcmpd2206] | 0.163 |
| Cc1ccc(O)cc1 [euspeclibcmpd76] | -0.159 |
| O=C(Oc1ccccc1C(=O)O)c1ccccc1O [euspeclibcmpd2] | -0.023 |
| CN1C(C(=O)N=c2cccc[nH]2)C(=O)c2sc(Cl)cc2S1(=O)=O (stereo unspecified) [euspeclibcmpd458] | -0.432 |
| N=c1[nH]c(=O)c2nc(CNc3ccc(C(=O)NC(CCC(=O)O)C(=O)O)cc3)cnc2[nH]1 (stereo not drawn) [euspeclibcmpd579] | 0.101 |
| Cc1c(Cl)cccc1Nc1ccccc1C(=O)O [euspeclibcmpd1068] | 4.04 (active) |
| C[C@]12CCC3c4ccc(OS(=O)(=O)O)cc4CCC3C1CCC2=O (stereo partly specified) [euspeclibcmpd707] | -0.429 |
| CCN(CC)CCNC(=O)c1cc(Br)c(N)cc1OC [euspeclibcmpd1122] | 0 |

| Structure (SMILES) | Srxn1-GFP intensity median modified Z-score |
| --- | --- |
| N=C(N)c1ccc(OCCCCCOc2ccc(C(=N)N)cc2)cc1 [euspeclibcmpd1040] | 12.5 (active) |
| CCCc1nc(C(C)(C)O)c(C(=O)OCc2oc(=O)oc2C)n1Cc1ccc(-c2ccccc2-c2nn[nH]n2)cc1 [euspeclibcmpd716] | -0.529 |
| CCS(=O)(=O)N1CCCC(C(=O)NCCCN(C)OC)C1 (stereo unspecified) | 0.974 |
| CC(C)(/N=N/C(C)(C)C(=N)N)C(=N)N [euspeclibcmpd1744] | -0.295 |
| O=C(O)c1cc(N=Nc2ccc(O)c(C(=O)O)c2)ccc1O [euspeclibcmpd2114] | -0.278 |
| C[C@]12C=CC(=O)CC1=CCC1C2[C@@H](O)C[C@@]2(C)C1CC[C@]2(O)C(=O)COC(=O)CCC(=O)O (stereo partly specified) [euspeclibcmpd794] | 0.608 |
| Cc1coc2c1C(=O)C(=O)c1c-2ccc2c1CCCC2(C)C [euspeclibcmpd1647] | 2.22 (active) |
| C=CCCCCCCCCCCCC(O)CC(O)CO (stereo unspecified) [euspeclibcmpd2211] | 2.24 (active) |
| O=C(Nc1nc(-c2ccc(F)c(F)c2)cs1)c1cc(F)c(F)cc1[N+](=O)[O-] | 0.285 |
| CN=C(C[N+](=O)[O-])NCCSCc1csc(CN(C)C)n1 [euspeclibcmpd900] | -0.00145 |
| COc1ccc(-c2cc(=O)c3c(OC)c(OC)c(OC)c(OC)c3o2)cc1 [euspeclibcmpd1464] | 6.78 (active) |
| C=CCCCCCCCCCCCC(O)CC(O)CO (stereo unspecified) [euspeclibcmpd1371] | 1.62 |
| NC(C(=O)NC1C(=O)N2C(C(=O)O)=C(Cl)CSC12)c1ccccc1 (stereo not drawn) [euspeclibcmpd343] | -0.608 |
| CC(C)=CCOc1ccc2c(=O)c(-c3ccccc3)coc2c1 | 0.352 |
| COC1=CC(=O)C(C(=O)c2ccccc2)=CC1=O [euspeclibcmpd1986] | -0.559 |
| CC(C)C(=O)C1C(=O)O[C@@H](c2ccoc2)[C@]2(C)C(O)[C@@H](O)[C@@]34OC5(C)OC67CC(C)(C(O)[C@]6(O)[C@@H](O)[C@]3(O5)C12)[C@H](CC(=O)O)[C@]74C (stereo partly specified) [euspeclibcmpd1385] | -0.12 |
| N=c1[nH]c(=S)c2nc[nH]c2[nH]1 [euspeclibcmpd292] | 28.2 (active) |
| Oc1c(I)cc(I)c2cccnc12 [euspeclibcmpd2015] | 1.62 |
| C[C@@H]1CC2C3CC(F)=C4CC(=O)C=C[C@]4(C)[C@@]3(F)[C@@H](O)C[C@]2(C)[C@@]1(O)C(=O)COC(=O)C(C)(C)C (stereo partly specified) [euspeclibcmpd128] | -0.646 |
| CC(C)c1c(O)c(-c2cc3c(c(C(C)C)c2O)CCC2C(C)(C)CCC[C@]32C)cc2c1CCC1C(C)(C)CCC[C@]21C (stereo partly specified) [euspeclibcmpd1653] | -0.248 |
| CCOC(=O)C1=C(C)N=C(C)C(C(=O)OC)C1c1cccc([N+](=O)[O-])c1 (stereo unspecified) [euspeclibcmpd494] | 0.225 |
| O=c1c(O)c(-c2ccc(O)cc2O)oc2cc(O)cc(O)c12 [euspeclibcmpd1432] | -0.493 |
| Cc1cc(=NS(=O)(=O)c2ccc(N)cc2)[nH]o1 [euspeclibcmpd278] | -0.427 |
